PubChem BioAssay (NCATS)
Results filed as inconclusive are left out. The source made the active and inactive calls. Calls follow the shape of the dose curve; as a rule, active = well fitted curve in the direction sought with a large enough effect; inconclusive = small, poorly fitted or top-dose-only effect, or another doubt; inactive = no such curve, though single readings can be large; an effect the other way counts as inactive or inconclusive.

Key:
[1] = Quantitative High-Throughput drug screen in 47 multiple myeloma cell lines against the NCATS MIPE library collection: INA6_PLB cell viability assay (AID 1918965; also: nearly all actives have a fitted effect of over 55% in size; also: potency is read from the fitted curve at half-maximal effect)
How it was run: (§1)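 Steps: seed 500 cells per well; pin-transfer MIPE 4.0 library; incubate 48 h at 37C, 5% CO2, humidified; add CellTiter-Glo, 5 min room temperature; read luminescence.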

[2] = Quantitative High-Throughput drug screen in 47 multiple myeloma cell lines against the NCATS MIPE library collection: JJN3_DSMZ cell viability assay (AID 1918966; also: nearly all actives have a fitted effect of over 50% in size; also: potency is read from the fitted curve at half-maximal effect)
How it was run: (§2)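 We plated 500 myeloma cells per well, pinned in MIPE 4.0 compounds, and incubated for 48 hours at 37C. ATP was then quantified with CellTiter-Glo, with DMSO and media-only wells defining 100% and 0%.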

[3] = Quantitative High-Throughput drug screen in 47 multiple myeloma cell lines against the NCATS MIPE library collection: H1112_PLB cell viability assay (AID 1918967; also: nearly all actives have a fitted effect of over 30% in size; also: potency is read from the fitted curve at half-maximal effect)
How it was run: as §2

[4] = Quantitative High-Throughput drug screen in 47 multiple myeloma cell lines against the NCATS MIPE library collection: Karpas25_ECACC cell viability assay (AID 1918968; also: nearly all actives have a fitted effect of over 35% in size; also: potency is read from the fitted curve at half-maximal effect)
How it was run: as §2

[5] = Quantitative High-Throughput drug screen in 47 multiple myeloma cell lines against the NCATS MIPE library collection: KMS12PE_JCRB cell viability assay (AID 1918972); also: nearly all actives have a fitted effect of over 30% in size; also: potency is read from the fitted curve at half-maximal effect
How it was run: as §1

[6] = Quantitative High-Throughput drug screen in 47 multiple myeloma cell lines against the NCATS MIPE library collection: MMM1_PLB cell viability assay (AID 1918976); also: potency is read from the fitted curve at half-maximal effect; nearly all actives have a fitted effect of over 35% in size
How it was run: (§3)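 Inhibition of viability over 48 h was scored by ATP content (CellTiter-Glo) in 500-cell wells. Zero and full viability were defined by media-only and DMSO-only wells.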

[7] = Quantitative High-Throughput drug screen in 47 multiple myeloma cell lines against the NCATS MIPE library collection: NCIH929_DSMZ cell viability assay (AID 1918978); also: nearly all actives have a fitted effect of over 35% in size; also: potency is read from the fitted curve at half-maximal effect
How it was run: as §3

[8] = Quantitative High-Throughput drug screen in 47 multiple myeloma cell lines against the NCATS MIPE library collection: MM1S_ATCC cell viability assay (AID 1918980); also: nearly all actives have a fitted effect of over 45% in size; also: potency is read from the fitted curve at half-maximal effect
How it was run: as §3

[9] = Quantitative High-Throughput drug screen in 47 multiple myeloma cell lines against the NCATS MIPE library collection: L363_DSMZ cell viability assay (AID 1918984); conditions: L363 myeloma viability, CellTiter-Glo ATP luminescence, 48 h; viability (% of control): at 45.8 µM (top of the series); also: nearly all actives have a fitted effect of over 40% in size; also: potency is read from the fitted curve at half-maximal effect
How it was run: as §3

[10] = Quantitative High-Throughput drug screen in 47 multiple myeloma cell lines against the NCATS MIPE library collection: KMS12BM_JCRB cell viability assay (AID 1918971); also: nearly all actives have a fitted effect of over 35% in size; also: potency is read from the fitted curve at half-maximal effect
How it was run: (§4)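 Approved and investigational drugs from MIPE 4.0 were added by pin tool to 500 cells per well. After 48 hours at 37C, ATP-based CellTiter-Glo luminescence indicated remaining viability.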

[11] = Quantitative High-Throughput drug screen in 47 multiple myeloma cell lines against the NCATS MIPE library collection: KMS26_JCRB cell viability assay (AID 1918975); also: nearly all actives have a fitted effect of over 45% in size; also: potency is read from the fitted curve at half-maximal effect
How it was run: as §4

[12] = Quantitative High-Throughput drug screen in 47 multiple myeloma cell lines against the NCATS MIPE library collection: OCIMY1_PLB cell viability assay (AID 1918979); also: nearly all actives have a fitted effect of over 35% in size; also: potency is read from the fitted curve at half-maximal effect
How it was run: as §3

[13] = Quantitative High-Throughput drug screen in 47 multiple myeloma cell lines against the NCATS MIPE library collection: MM1R_ATCC cell viability assay (AID 1918981); also: nearly all actives have a fitted effect of over 35% in size; also: potency is read from the fitted curve at half-maximal effect
How it was run: as §3

[14] = Quantitative High-Throughput drug screen in 47 multiple myeloma cell lines against the NCATS MIPE library collection: KMS28PE_JCRB cell viability assay (AID 1918983); also: nearly all actives have a fitted effect of over 35% in size; also: potency is read from the fitted curve at half-maximal effect
How it was run: as §3

[15] = Quantitative High-Throughput drug screen in 47 multiple myeloma cell lines against the NCATS MIPE library collection: MOLP8_DSMZ cell viability assay (AID 1918977); also: nearly all actives have a fitted effect of over 45% in size; also: potency is read from the fitted curve at half-maximal effect
How it was run: as §3

[16] = Quantitative High-Throughput drug screen in 47 multiple myeloma cell lines against the NCATS MIPE library collection: LP1_DSMZ cell viability assay (AID 1918982); also: nearly all actives have a fitted effect of over 35% in size; also: potency is read from the fitted curve at half-maximal effect
How it was run: as §3

[17] = Quantitative High-Throughput drug screen in 47 multiple myeloma cell lines against the NCATS MIPE library collection: KMS27_JCRB cell viability assay (AID 1918970); conditions: KMS27 myeloma cells, CellTiter-Glo ATP viability, 48 h; viability (% of DMSO): at 45.8 µM (top of the series); also: nearly all actives have a fitted effect of over 30% in size; also: potency is read from the fitted curve at half-maximal effect
How it was run: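 Each line is seeded at 500 cells per well and treated with library compounds for 48 hours under 37 °C, 5% CO2. CellTiter-Glo is then added for 5 min at room temperature before median relative luminescence is recorded.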

[18] = Quantitative High-Throughput drug screen in 47 multiple myeloma cell lines against the NCATS MIPE library collection: KMS34_JCRB cell viability assay (AID 1918985); also: nearly all actives have a fitted effect of over 40% in size
How it was run: as §3

[19] = Quantitative High-Throughput drug screen in 47 multiple myeloma cell lines against the NCATS MIPE library collection: KMS20_JCRB cell viability assay (AID 1918973); also: potency is read from the fitted curve at half-maximal effect; nearly all actives have a fitted effect of over 45% in size
How it was run: as §2

CCCCN(CCCC)CC(O)c1cc(Cl)cc2c1-c1ccc(Cl)cc1C2=Cc1ccc(Cl)cc1 (configuration not stated)
Potency [1]: 18.7 µM (active)
Potency [2]: 18.7 µM (active)
Potency [3]: 26.4 µM (active)
Potency [4]: 23.5 µM (active)
Potency [5]: inactive
Potency [6]: 23.5 µM (active)
Potency [7]: 26.4 µM (active)
Potency [8]: 23.5 µM (active)
Potency [9]: inactive

CO[C@H]1O[C@@H]2O[C@@]3(C)CC[C@@H]4[C@@H](C)CC[C@@H]([C@H]1C)[C@@]24OO3
Potency [1]: 0.469 µM (active)
Potency [2]: 5.9 µM (active)
Potency [3]: 7.43 µM (active)
Potency [4]: 1.18 µM (active)
Potency [10]: 3.32 µM (active)
Potency [11]: inactive
Potency [7]: 0.833 µM (active)
Potency [12]: inactive
Potency [8]: inactive
Potency [13]: 10.5 µM (active)
Potency [14]: 4.18 µM (active)

Cc1ccc(S(=O)(=O)OCC(=O)Nc2ccc(C(=O)O)c(O)c2)cc1
Potency [1]: 13.2 µM (active)
Potency [2]: 16.6 µM (active)
Potency [3]: 20.9 µM (active)
Potency [4]: 20.9 µM (active)
Potency [15]: inactive
Potency [7]: 7.43 µM (active)
Potency [16]: inactive

Cc1ccc(S(=O)(=O)Nc2nc3ccccc3nc2Nc2ccc3nsnc3c2)cc1
Potency [1]: 1.29 µM (active)
Potency [2]: 1.44 µM (active)
Potency [4]: 0.645 µM (active)
Potency [17]: 0.162 µM (active)
Potency [10]: 11.5 µM (active)
Potency [5]: 0.407 µM (active)
Potency [15]: 6.45 µM (active)
Potency [7]: 7.24 µM (active)
Potency [8]: 0.575 µM (active)
Potency [9]: 0.204 µM (active)

Cc1cc2nc3c(=O)[nH]c(=O)nc-3n(CC(O)C(O)C(O)CO)c2cc1C (configuration not stated)
Potency [1]: inactive
Potency [2]: 2.64 µM (active)
Potency [3]: inactive
Potency [4]: inactive
Potency [15]: inactive
Potency [7]: inactive
Potency [12]: inactive
Potency [8]: inactive
Potency [16]: inactive
Potency [14]: 0.0833 µM (active)

COc1c(C)c2c(c(O)c1CC=C(C)CCC(=O)O)C(=O)OC2
Potency [1]: 0.935 µM (active)
Potency [2]: 4.69 µM (active)
Potency [3]: 4.18 µM (active)
Potency [4]: 13.2 µM (active)
Potency [10]: 3.32 µM (active)
Potency [5]: 14.8 µM (active)
Potency [6]: 1.18 µM (active)
Potency [12]: 13.2 µM (active)
Potency [8]: 3.72 µM (active)
Potency [13]: 11.8 µM (active)
Potency [14]: 4.69 µM (active)

CC1CNc2c(cccc2S(=O)(=O)N[C@@H](CCCN=C(N)N)C(=O)N2CC[C@@H](C)C[C@@H]2C(=O)O)C1 (some centres not stated)
Potency [1]: inactive
Potency [2]: inactive
Potency [3]: inactive
Potency [4]: inactive
Potency [11]: inactive
Potency [12]: inactive
Potency [8]: 7.43 µM (active)
Potency [16]: inactive
Potency [18]: inactive

CN(C)CCOc1ccc(C(=C(CCCl)c2ccccc2)c2ccccc2)cc1
Potency [1]: 4.18 µM (active)
Potency [2]: 23.5 µM (active)
Potency [4]: inactive
Potency [17]: inactive
Potency [6]: 23.5 µM (active)
Potency [15]: 18.7 µM (active)
Potency [7]: inactive
Potency [12]: inactive
Potency [8]: 1.18 µM (active)
Potency [13]: 23.5 µM (active)
Potency [14]: 26.4 µM (active)

CN1C(=O)C(Cc2c[nH]c3ccccc23)NC1=S (configuration not stated)
Potency [1]: inactive
Potency [2]: inactive
Potency [3]: inactive
Potency [4]: 13.2 µM (active)
Potency [10]: 13.2 µM (active)
Potency [11]: inactive
Potency [6]: 11.8 µM (active)
Potency [15]: inactive
Potency [7]: inactive
Potency [12]: inactive
Potency [8]: inactive
Potency [13]: inactive
Potency [16]: inactive
Potency [14]: inactive
Potency [9]: inactive
Potency [18]: inactive

C[C@@]1(C(=O)Nc2ccc(F)nc2)CCCN1c1nc(Nc2cc(C3CC3)[nH]n2)c2cccn2n1
Potency [1]: 13.2 µM (active)
Potency [2]: 0.105 µM (active)
Potency [4]: 0.0332 µM (active)
Potency [17]: 0.0526 µM (active)
Potency [10]: 0.935 µM (active)
Potency [5]: 0.166 µM (active)
Potency [19]: 0.0743 µM (active)
Potency [11]: 0.0066 µM (active)
Potency [6]: 0.0209 µM (active)
Potency [7]: 0.0235 µM (active)
Potency [8]: 0.0469 µM (active)
Potency [13]: 0.0166 µM (active)
Potency [14]: 0.0296 µM (active)

CN1CC(=O)NC1=NC(=O)Nc1cccc(Cl)c1
Potency [1]: 14.8 µM (active)
Potency [2]: 8.33 µM (active)
Potency [3]: 16.6 µM (active)
Potency [4]: 5.26 µM (active)
Potency [5]: inactive
Potency [11]: 18.7 µM (active)
Potency [6]: 20.9 µM (active)
Potency [15]: 10.5 µM (active)
Potency [8]: 26.4 µM (active)
Potency [13]: 18.7 µM (active)
Potency [16]: 14.8 µM (active)
Potency [14]: inactive
Potency [9]: 2.96 µM (active)

CC(NCCc1ccc(O)cc1)C(O)c1ccc(O)cc1 (configuration not stated)
Potency [1]: inactive
Potency [2]: inactive
Potency [3]: inactive
Potency [10]: inactive
Potency [5]: inactive
Potency [11]: inactive
Potency [6]: 14.8 µM (active)
Potency [15]: inactive
Potency [7]: inactive
Potency [8]: 5.9 µM (active)
Potency [13]: 4.18 µM (active)
Potency [9]: inactive
Potency [18]: inactive

CN(C)CCN(Cc1ccc(Cl)cc1)c1ccccn1
Potency [1]: 20.9 µM (active)
Potency [2]: inactive
Potency [4]: 11.8 µM (active)
Potency [17]: inactive
Potency [10]: inactive
Potency [5]: inactive
Potency [7]: 10.5 µM (active)
Potency [12]: inactive
Potency [8]: 16.6 µM (active)
Potency [13]: inactive
Potency [16]: inactive
Potency [14]: 5.9 µM (active)
Potency [9]: inactive
Potency [18]: inactive
